NCOA1 inh: SRC1 coactivator transcriptional activity inhibitors, primary screen, cell-based, luminescence; inhibition, % at 3.6 µM; HEK293 GAL4-SRC1 luciferase reporter; 360,000 compounds, 0.12% hits; Nuclear receptor coactivator 1 (Homo sapiens), Q15788;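 active means inhibition above the campaign mean plus 3 SD, with each screening campaign given its own cutoff, cut at about 60% in these data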;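 further: 0% = DMSO treated cells and 100% = gossypol at 36 µM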
NCOA2 inhibitor: inhibition of GAL4-SRC2 driven luciferase reporter, primary screen, SRC2 inhibitor project, cell-based, luminescence; AID 651957, 2012; inhibition, % at 9 µM; HEK293 GAL4-SRC2 luciferase reporter; 370,000 compounds, 0.17% hits;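 active means inhibition above the mean inhibition of all tested compounds plus 3 SD, set per campaign, cut at about 52% in these data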;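 further: 0% = DMSO treated cells and 100% = cells given Gossypol at 36 µM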
SRC3 inh: SRC3 coactivator transcriptional activity inhibitors, primary screen, cell-based, luminescence; HEK293 GAL4-SRC3 luciferase reporter; inhibition, % at 3.6 µM; 360,000 compounds, 0.17% hits; Nuclear receptor coactivator 3 (Homo sapiens), Q9Y6Q9; AID 588352, 2011;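 active means inhibition above a per-campaign cutoff, the mean of all compounds plus 3 SD, cut at about 60% in these data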;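 further: 0% = DMSO-treated cells and 100% = gossypol-treated cells at 36 µM; higher means less SRC3-driven luciferase light from the GAL4 reporter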
COUP-TFII inh: NR2F2 transcriptional activity inhibitors, primary screen, cell-based, luciferase reporter, HEK293T, luminescence; COUP transcription factor 2 (Homo sapiens), P24468; HEK293T NGFI-A luciferase reporter; inhibition, % at 8.6 µM; 370,000 compounds, 0.7% hits; AID 686940, 2013;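 active means inhibition above a per-plate cutoff, mean inhibition of test wells between control levels plus 3 SD, cut at about 38% in these data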;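 further: cells cotransfected with COUP-TFII expression vector driving the NGFI-A reporter; 0% = median of COUP-TF2 test wells and 100% = reporter-only cells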
LRH-1 inv ag: LRH-1 (NR5A2) inverse agonists, primary screen, cell-based, luminescence, HEK293T, StAR-luciferase reporter | Nuclear receptor subfamily 5 group A member 2 (Homo sapiens), O00482 | LRH-1 transfected, 24 h | inhibition, % at 3.6 µM | 360,000 compounds, 0.13% hits;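 active means inhibition above the mean inhibition of all tested compounds plus 3 SD, cut at about 73% in these data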;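 further: 0% = DMSO wells and 100% = reporter-only cells lacking LRH-1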
Target sequence (O00482 whole entry, looked up): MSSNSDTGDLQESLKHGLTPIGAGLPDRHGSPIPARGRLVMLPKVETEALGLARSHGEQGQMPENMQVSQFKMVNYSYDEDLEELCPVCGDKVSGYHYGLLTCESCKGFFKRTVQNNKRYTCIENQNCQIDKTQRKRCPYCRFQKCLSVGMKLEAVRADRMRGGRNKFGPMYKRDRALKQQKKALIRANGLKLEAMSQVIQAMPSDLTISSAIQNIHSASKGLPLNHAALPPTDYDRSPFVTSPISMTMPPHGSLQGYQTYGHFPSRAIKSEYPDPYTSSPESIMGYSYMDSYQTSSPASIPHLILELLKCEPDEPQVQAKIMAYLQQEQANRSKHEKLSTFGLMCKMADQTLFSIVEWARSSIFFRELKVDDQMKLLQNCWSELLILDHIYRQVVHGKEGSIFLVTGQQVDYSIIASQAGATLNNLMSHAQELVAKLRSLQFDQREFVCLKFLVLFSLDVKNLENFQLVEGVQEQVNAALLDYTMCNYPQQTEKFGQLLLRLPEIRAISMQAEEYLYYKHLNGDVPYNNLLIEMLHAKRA
Gli-Sufu antag: Gli-Sufu pathway antagonists, primary screen, luciferase luminescence, Sufu-KO-LIGHT cells, uHTS; Sufu-KO-LIGHT fibroblasts, Gli luciferase reporter luminescence; inhibition, % at 5 µM; 340,000 compounds, 0.74% hits;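 active means inhibition above about 55%, limit read from the data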;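 further: 0% = DMSO-treated cells and 100% = wells with medium but no cells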
Starred values were filed as active, the others as inactive; · = not tested or not shown; ! = not confirmed by another sample. In the library only some 1.3% were active in any assay of this set; here they are far more common.

SMILES | NCOA1 inh | NCOA2 inhibitor | SRC3 inh | COUP-TFII inh | LRH-1 inv ag | Gli-Sufu antag
O=C(c1ccc(CSc2nc3ccncc3[nH]2)cc1)N1CCCCCC1 | -75 | -42 | -53 | -15 | -77 | -43
COc1cccc(-c2nc(-c3ccccn3)no2)c1 | · | 58* | · | 34 | · | -14
Brc1ccc(C2=CC(c3cccs3)n3ncnc3N2)cc1 (stereo unspecified) | -13 | 2 | -3 | 4 | 25 | 98*
O=C(N/N=C/c1c(O)ccc2ccccc12)c1cccnc1 | 57 | 36 | 77* | -21 | 92* | 68*
CN1/C(=C/c2cc[n+](C)c3ccccc23)C=Cc2ccccc21 | 32 | · | 40 | · | 41 | 89*
O=C(c1cc(COc2cccc3cccnc23)on1)N1CCC[C@H]1CO | -3 | -41 | -19 | -4 | -10 | ·
COc1ccc(C(NC(=O)C(C)C)c2ccc3cccnc3c2O)cc1 (stereo unspecified) | 22 | 27 | 32 | -14 | 70 | 51
COc1ccc(N=Nc2ccc(O)c3ncccc23)cc1 | -30 | 4 | -43 | 11 | -7 | 61*
CCOC(=O)/C(=C\c1cccnc1)C(=O)c1cc(C(C)=O)c(Nc2ccccc2)s1 | -96 | · | -14 | · | 28 | 60*
OCC1OC(n2ccc3c2ncn2ncnc32)C(O)C1O (stereo unspecified) | 62* | 37 | 53 | 15 | 65 | ·
CC(C)C[C@@H]1COc2cc(Br)ccc2S(=O)(=O)N1Cc1cn(Cc2ccc(F)cc2)nn1 | · | 9 | · | -2 | · | ·
O=C(N/N=C/c1c(O)ccc2ccccc12)c1ccc(Br)o1 | -3 | 8 | 39 | -21 | 0 | 66*
O=C(NC1CCN(Cc2ccccc2)CC1)c1cccc(S(=O)(=O)Nc2cc(C(F)(F)F)ccc2Cl)c1 | 1 | 22 | 17 | 21 | 0 | 23
COC(=O)[C@@]12CCCCC3=C1N(CCC3)C(=O)[C@H]2CC(=O)N1CCN(C(=O)C2CC2)CC1 | · | -33 | · | 5 | · | ·
COc1ccc(-c2csc3ncnc(NCCO)c23)cc1 | 54 | 59* | 54 | 28 | 12 | -16
COc1ccccc1C(=O)N(CCC1CCCN1C)c1nc2ccccc2s1 (stereo unspecified) | 54 | 40 | 63* | 58* | 52 | 4
C/C(Cl)=C\Cn1c(NCCc2ccccc2)nc2c1c(=O)n(C)c(=O)n2C | -6 | 1 | 20 | 11 | 18 | 82*
CCCCOCCCNC(=O)C[C@@H]1C(=O)N(Cc2ccc(OC)cc2)C2=CCN(C(=O)OC(C)(C)C)C[C@]21C(=O)OCC | · | 22 | · | 8 | · | ·
Cc1ccccc1N=Nc1ccc(O)c2ncccc12 | 12 | -2 | 7 | -13 | 4 | 18
O=S(=O)(c1ccc(-c2csc(Nc3ccc(Br)cc3)n2)cc1)N1CCCC1 | 21 | -18 | 23 | 9 | 35 | 24
O=C1/C(=C/c2cccnc2)CCc2c1[nH]c1ccccc21 | 10 | 6 | 0 | 15 | -115 | -22
CCCCCCCCCn1c2c(c(=N)c3c1CCC3)CCCC2 | 50 | · | 81* | · | 89* | 88*
C[C@H]1COc2cc(N3CCCC3)ccc2S(=O)(=O)N1C | · | -1 | · | 15 | · | ·
COCCn1c(=NC(=O)c2ccc(S(=O)(=O)N3CCOCC3)cc2)sc2cc(S(N)(=O)=O)ccc21 | -5 | 14 | 13 | 11 | -10 | 21
O=C1OCC2=C1C(c1ccc(F)cc1)c1cc3c(cc1N2)OCCO3 (stereo unspecified) | 3 | 15 | 23 | -83 | 22 | 57*
SMILES | NCOA1 inh | NCOA2 inhibitor | SRC3 inh | COUP-TFII inh | LRH-1 inv ag | Gli-Sufu antag
CCN(CC)c1ccc(NC(=O)CCCCC(=O)Nc2ccc(N(CC)CC)cc2)cc1 | 6 | 57* | 32 | 31 | 3 | 1
COc1ccc(C(=O)CC(=O)c2ccc(C(C)(C)C)cc2)cc1 | -8 | -13 | -13 | 18 | -18 | 24
COc1ccc(-c2c[n+]3c(n2-c2ccccc2)SCC3)cc1OC | -6 | -22 | 18 | -2 | 11 | -3
Nc1nc(=S)c2ncn([C@@H]3O[C@H](CO)[C@@H](O)[C@H]3O)c2[nH]1 | 44 | -16 | 55 | -15 | 81* | -52
COc1ccc(C(=O)NCCNc2nc3cc(C)cc(C)c3cc2C#N)c(OC)c1 | · | 77* | · | 10 | 30 | ·
COc1cc(OC)c2c(-c3cccc(-c4ccc(CO)cc4)c3)cc(=O)oc2c1 | -9 | · | 24 | · | 53 | 70*
OC(c1ccccc1)(c1ccccc1)C1CCN(CCCNc2cccc(Br)c2)CC1 | · | 5 | · | -11 | · | ·
COc1cc2cc(C(=O)NCCc3c[nH]c4ccccc34)c(N)nc2cc1OC | · | 11 | · | 36 | 20 | ·
CCCCCCCCCCCCCCCC[n+]1cccc(C(=O)N(CC)CC)c1 | -4 | 1 | -6 | -18 | 9 | 72*!
COC[C@H]1O[C@]2(c3ccccc3)CO[C@H]1[C@@H](/C=C/c1ccccc1)C2 | · | 6 | · | 4 | · | ·
Cc1cc(C(C)(C)CC(C)(C)C)ccc1OCCOCC[N+](C)(C)Cc1ccccc1 | 9 | -10 | -15 | 17 | -20 | 65*
CSCCCNC(=O)Cn1nc(Cc2ccncc2)c2ccccc2c1=O | · | -5 | · | 15 | · | ·
COc1ccc(C(=O)Nc2ccc(N3CCN(Cc4ccccc4)CC3)cc2)cc1 | -20 | -4 | -12 | -22 | 7 | -5
CCc1c(-c2cccc(F)c2)ncn1CCc1ccccc1OC | · | 4 | · | 7 | · | ·
Cn1c(Cc2cccs2)nnc1SCC(=O)Nc1ccc2c(c1)OCCO2 | · | 16 | · | -18 | · | ·
O=C(CCCN1C(=O)/C(=C/c2cccs2)SC1=S)NNC(=O)c1ccncc1 | 2 | 13 | 10 | -18 | 18 | 2
COc1ccc(/C=C2\SC(=S)N(CCC(=O)Nc3cccc(O)c3)C2=O)cc1OC | -54 | 1 | -18 | -6 | -15 | -9
Cn1c(SCC(=O)NCc2ccc3c(c2)OCO3)ncc(C(=O)Nc2ccc(F)cc2)c1=O | -12 | -49 | -8 | -15 | 11 | 14
CCN(CC)C(=O)CC[C@H]1CC[C@]2(CCCN(S(=O)(=O)C3CCCCC3)C2)O1 | · | 19 | · | -2 | · | ·

Screening data (PubChem)
